Where “and” joins values, the source holds several entries; their conditions need not be identical. Equal entries are not always repeated. Records with an inconclusive call do not appear. The source holds several records for some structures; these can differ, active in one and inactive in another. Calls of active or inactive are those of the source. How the source made its calls, unless noted: active means hit-call score of the fitted dose curve at least 0.9, where 1 is the maximum; inconclusive means response in the unintended direction; inactive means score below 0.9.

Test [1] relates to zebrafish Estrogen Receptor (ER2b), gene 317733. The test can be described thus: ATG_zfER2b_XSP2: Attagene TRANS-FACTORIAL Multi-Species (XSP2) HepG2 Assay for zebrafish Estrogen Receptor (ER2b) (AID 2283823).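 Further: fitted upward as reporter gain over DMSO so potency reflects activation.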 The gist of the method: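 Cells used were HepG2, transiently transfected with chimeric nuclear receptor-Gal4 reporter units. After 24 h of chemical treatment, reporter transcripts were amplified by RT-PCR, labelled and sized by capillary electrophoresis, with induction analysed relative to DMSO.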

Test [2] addresses Estrogen receptor (Homo sapiens) (UniProt P03372). Put plainly: ATG_hERa_XSP2: Attagene TRANS-FACTORIAL Multi-Species (XSP2) HepG2 Assay for human Estrogen Receptor (ERa) (AID 2283827). The gist of the method:
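HepG2 cells transiently transfected with multiplexed GAL4-UAS reporters driven by chimeric receptor-Gal4 proteins, dosed 24 h with 3 nM 6-alpha-fluorotestosterone and 1.5 nM norgestrel present. Reporter mRNA by RT-PCR and capillary electrophoresis; gain-of-signal fit versus DMSO.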

The target in test [3] is Nuclear receptor subfamily 1 group I member 2 (Mus musculus) (UniProt O54915). The test can be described thus: ATG_mPXR_XSP2: Attagene TRANS-FACTORIAL Multi-Species (XSP1) HepG2 Assay for mouse Pregnane X Receptor (PXR) (AID 2283831). The gist of the method: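 Reporter transcripts were quantified by RT-PCR, FAM primer extension, HpaI digestion and capillary electrophoresis after 24 h of chemical exposure in transiently transfected HepG2 cells carrying chimeric receptor-GAL4 constructs; DMSO served as baseline.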

For test [4], the target named is zebrafish Thyroid Hormone Receptor alpha (TRa), thraa (gene 30670) (UniProt Q98867). Put plainly: ATG_zfTRa_XSP2: Attagene TRANS-FACTORIAL Multi-Species (XSP1) HepG2 Assay for zebrafish Thyroid Hormone Receptor alpha (TRa) (AID 2283832).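 Further: actives raise zebrafish TRa-Gal4 reporter transcript above DMSO baseline.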 The gist of the method:
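Chimeric receptor-Gal4 activity was assessed in transfected human liver HepG2 cells 24 h after dosing, using reporter transcript levels detected by RT-PCR and capillary electrophoresis. DMSO served as baseline.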

Test [5] is described as follows: ATG_M_61_XSP2: Attagene TRANS-FACTORIAL Multi-Species (XSP2) HepG2 Assay for M61 Transcription Factor (Internal Marker) (AID 2283835; active means hit-call score of the fitted dose curve at least 0.9, where 1 is the maximum; inactive means score below 0.9;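 further: reporter mRNA of an internal background marker read by RT-PCR and capillary electrophoresis; active means a rise in signal above the DMSO baseline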). Put shortly:
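First, HepG2 cells are transfected with reporter units under GAL4-UAS control. Next, chemicals are applied for 24 h. Then total RNA is reverse-transcribed, amplified, fluorescently labelled and sized by capillary electrophoresis, with gain of signal scored against DMSO.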

A short description of test [6]: ATG_M_32_XSP2: Attagene TRANS-FACTORIAL Multi-Species (XSP2) HepG2 Assay for M19 Transcription Factor (Internal Marker) (AID 2283826). The gist of the method: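 Transfected HepG2 (multiplexed GAL4-UAS reporters), 24 h chemical exposure, 3 nM 6-alpha-fluorotestosterone + 1.5 nM norgestrel added. RNA → oligo(dT) RT → PCR → 6-FAM primer extension → HpaI cut → CE. Fitted upward vs DMSO.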

Test [7] addresses mouse Peroxisome Proliferator-activated Receptor gamma (PPARg), Pparg (gene 19016) (UniProt P37238). Put plainly: ATG_mPPARg_XSP2: Attagene TRANS-FACTORIAL Multi-Species (XSP2) HepG2 Assay for mouse Peroxisome Proliferator-activated Receptor gamma (PPARg) (AID 2283830).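 Further: hits are gains in reporter mRNA above DMSO so AC50 marks activation.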 Put shortly: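 HepG2 cells transiently transfected with GAL4-UAS reporter units for chimeric NR-Gal4 proteins including mouse PPARg, exposed 24 h; medium contained 3 nM 6-alpha-fluorotestosterone and 1.5 nM norgestrel. Reporter mRNA quantified by RT-PCR, HpaI digestion and capillary electrophoresis, vs DMSO.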

The subject of test [8] is zebrafish Peroxisome Proliferator-activated Receptor gamma (PPARg), gene 557037. The test can be described thus: ATG_zfPPARg_XSP2: Attagene TRANS-FACTORIAL Multi-Species (XSP2) HepG2 Assay for zebrafish Peroxisome Proliferator-activated Receptor gamma (PPARg) (AID 2283833).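 Further: actives increase reporter signal over DMSO so AC50 reflects activation.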 Put shortly:
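Multi-species TRANS format in HepG2, 24 h dosing; medium also contained 3 nM 6-alpha-fluorotestosterone and 1.5 nM norgestrel to stimulate androgen receptor. Zebrafish PPARg-GAL4 induced reporter mRNA was measured by RT-PCR/capillary electrophoresis.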

Test [9] relates to turtle Thyroid Hormone Receptor, alpha (TRa), gene 101949057. Put plainly: ATG_trTRa_XSP2: Attagene TRANS-FACTORIAL Multi-Species (XSP1) HepG2 Assay for turtle Thyroid Hormone Receptor, alpha (TRa) (AID 2283834).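 Further: hits raise reporter mRNA over the DMSO baseline so AC50 marks activators.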 The gist of the method:
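Transfection of HepG2 with multiple reporter transcription units, then chemical dosing for 24 h. Total RNA was reverse-transcribed, reporter sequences PCR-amplified and FAM-labelled, then sized by capillary electrophoresis. DMSO served as baseline.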

For test [10], the system named is frog Androgen Receptor (AR), gene 399456. The test can be described thus: ATG_frAR_XSP2: Attagene TRANS-FACTORIAL Multi-Species (XSP2) HepG2 Assay for frog Androgen Receptor (AR) (AID 2283824).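 Further: actives raise reporter signal above DMSO so AC50 reflects agonist-like induction.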 Put shortly:
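HepG2 cells transiently transfected with GAL4-UAS reporter units and frog (Xenopus laevis) AR-Gal4 chimera; reporter mRNA measured 24 h after dosing by RT-PCR and capillary electrophoresis. Gain of signal fitted relative to DMSO baseline.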

Chain of Estrogen receptor (Homo sapiens) (P03372 whole entry, looked up, the tested form may be a part): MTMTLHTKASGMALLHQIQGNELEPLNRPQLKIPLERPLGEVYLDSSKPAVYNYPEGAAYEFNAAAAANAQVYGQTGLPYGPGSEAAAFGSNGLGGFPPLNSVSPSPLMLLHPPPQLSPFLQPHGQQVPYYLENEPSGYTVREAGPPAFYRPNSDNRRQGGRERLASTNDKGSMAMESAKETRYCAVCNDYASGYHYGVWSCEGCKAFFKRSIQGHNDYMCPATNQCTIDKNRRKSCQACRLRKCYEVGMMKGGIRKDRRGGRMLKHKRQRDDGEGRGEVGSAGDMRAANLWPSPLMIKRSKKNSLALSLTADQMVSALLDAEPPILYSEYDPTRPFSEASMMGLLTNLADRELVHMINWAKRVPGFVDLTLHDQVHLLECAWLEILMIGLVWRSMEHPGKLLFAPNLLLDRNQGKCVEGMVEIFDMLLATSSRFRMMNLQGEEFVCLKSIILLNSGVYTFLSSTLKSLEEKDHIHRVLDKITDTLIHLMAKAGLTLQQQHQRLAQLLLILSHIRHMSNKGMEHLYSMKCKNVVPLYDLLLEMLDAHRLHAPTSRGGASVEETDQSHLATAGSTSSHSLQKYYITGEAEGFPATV
Chain of mouse Peroxisome Proliferator-activated Receptor gamma (PPARg), Pparg (gene 19016) (P37238 whole entry, looked up, the tested form may be a part): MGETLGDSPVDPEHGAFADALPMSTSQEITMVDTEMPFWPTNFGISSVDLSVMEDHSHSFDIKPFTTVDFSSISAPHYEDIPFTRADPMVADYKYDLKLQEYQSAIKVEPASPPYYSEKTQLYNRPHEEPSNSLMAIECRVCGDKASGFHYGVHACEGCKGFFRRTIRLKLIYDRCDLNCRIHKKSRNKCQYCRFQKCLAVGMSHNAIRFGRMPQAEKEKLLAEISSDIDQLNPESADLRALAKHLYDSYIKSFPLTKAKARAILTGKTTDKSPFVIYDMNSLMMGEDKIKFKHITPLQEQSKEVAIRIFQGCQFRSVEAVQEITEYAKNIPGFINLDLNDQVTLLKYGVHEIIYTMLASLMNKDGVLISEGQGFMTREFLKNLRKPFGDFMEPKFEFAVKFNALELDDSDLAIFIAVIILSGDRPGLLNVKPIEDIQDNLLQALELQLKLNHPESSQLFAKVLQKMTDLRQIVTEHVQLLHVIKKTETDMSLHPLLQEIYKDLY
Chain of Nuclear receptor subfamily 1 group I member 2 (Mus musculus) (O54915 whole entry, looked up, the tested form may be a part): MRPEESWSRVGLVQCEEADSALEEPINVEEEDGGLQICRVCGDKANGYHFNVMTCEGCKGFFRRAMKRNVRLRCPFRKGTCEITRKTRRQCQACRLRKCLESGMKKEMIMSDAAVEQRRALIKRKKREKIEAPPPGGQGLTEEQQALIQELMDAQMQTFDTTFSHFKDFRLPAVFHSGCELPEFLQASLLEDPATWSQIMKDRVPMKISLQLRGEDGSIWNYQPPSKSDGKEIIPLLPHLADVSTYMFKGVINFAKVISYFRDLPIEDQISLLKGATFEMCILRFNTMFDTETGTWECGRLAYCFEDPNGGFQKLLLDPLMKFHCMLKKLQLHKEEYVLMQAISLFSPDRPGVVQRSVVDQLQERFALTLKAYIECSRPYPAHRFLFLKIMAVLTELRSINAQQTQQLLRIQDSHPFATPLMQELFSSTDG
Chain of zebrafish Thyroid Hormone Receptor alpha (TRa), thraa (gene 30670) (Q98867 whole entry, looked up, the tested form may be a part): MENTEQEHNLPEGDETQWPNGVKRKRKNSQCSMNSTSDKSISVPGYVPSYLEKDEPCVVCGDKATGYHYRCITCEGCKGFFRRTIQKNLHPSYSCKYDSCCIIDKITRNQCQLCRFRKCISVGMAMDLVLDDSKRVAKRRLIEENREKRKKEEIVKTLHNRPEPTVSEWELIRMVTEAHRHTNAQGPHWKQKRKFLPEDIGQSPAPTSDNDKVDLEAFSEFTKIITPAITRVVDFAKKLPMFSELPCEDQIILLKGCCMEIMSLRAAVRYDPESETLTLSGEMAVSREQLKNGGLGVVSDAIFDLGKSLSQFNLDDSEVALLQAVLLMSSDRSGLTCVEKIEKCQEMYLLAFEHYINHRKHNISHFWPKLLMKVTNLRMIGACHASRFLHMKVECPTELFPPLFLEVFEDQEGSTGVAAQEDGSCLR

Broadly, the AC50 is the concentration giving half of the maximal activity seen. Regarding `O=S1OCC2C(CO1)C1(Cl)C(Cl)=C(Cl)C2(Cl)C1(Cl)Cl` (configuration not stated), the figures for the AC50 in test [1] and in test [2] were 10 µM (active) and 1.04 µM (active), respectively. Also, the compound was classed as inactive in test [3], in test [4] and in [5].
As to `O=S(=O)(O)C(F)(F)C(F)(F)C(F)(F)C(F)(F)C(F)(F)C(F)(F)C(F)(F)C(F)(F)F`, the AC50 in test [1] was 146 µM (active); in [7], 145 µM (active). Further, the result in test [6], in [3], in test [8] and in test [5] was inactive.
On to `CCOCN(C(=O)CCl)c1c(C)cccc1CC`, for which the AC50 in test [1] is 100 µM (active); in test [7], 2.14 µM (active); in test [3] it was 5.1 µM (active). Also, the compound was classed as inactive in test [6].
In the case of `COP(=S)(OC)Oc1ccc([N+](=O)[O-])cc1`, the AC50 is 39.3 µM (active) in [1]; 31.1 µM (active) and 40.7 µM (active) in [2]; 27 µM (active) in test [7]; 41.4 µM (active) in test [3]. The compound was called inactive in [1], in test [7], in [3], in [4], in test [8] and in test [9].
With `CCCN(CCOc1c(Cl)cc(Cl)cc1Cl)C(=O)n1ccnc1`, the outcome in [1], in test [6], in [4], in [8] and in test [5] was inactive. Moreover, the values for the AC50 in [7] and in test [3] were 20.4 µM (active) and 0.108 µM (active), respectively.
Turning to `Oc1cc(Cl)ccc1Oc1ccc(Cl)cc1Cl`, the AC50 in test [1] is 16.1 µM (active); in test [7] it was 15 µM (active); in test [3], 11.1 µM (active); in test [9] it was 4.84 µM (active). Moreover, the result in test [6], in test [4], in [8] and in test [5] was inactive.
On to `O=C(O)C(F)(F)C(F)(F)C(F)(F)C(F)(F)C(F)(F)C(F)(F)C(F)(F)F`, for which the half-maximal activity concentration (AC50) in test [1] is 124 µM (active). Moreover, the compound was classed as inactive in test [10], in test [6], in test [8] and in [5].
For the compound `CCCN(CCC)c1c([N+](=O)[O-])cc(C(F)(F)F)cc1[N+](=O)[O-]`, the figures for the half-maximal activity concentration (AC50) in test [1], in test [2] and in test [3] were 69.9 µM (active), 18.8 µM (active) and 1.88 µM (active), respectively. Besides, the compound was classed as inactive in test [6], in test [7], in test [4] and in test [5].
In the case of `CC1(C)C(C=C(Cl)Cl)C1C(=O)OC(C#N)c1ccc(F)c(Oc2ccccc2)c1` (configuration not stated), the call in test [6], in [2], in test [4] and in [9] was inactive. The concentration at half-maximal activity (AC50) in test [7] was 10.9 µM (active); in [3], 1.97 µM (active); in test [8], 19.8 µM (active).
For the compound `COP(=S)(OC)Oc1ccc(SC)c(C)c1`, the half-maximal activity concentration (AC50) in test [1] was 59 µM (active); in test [2], 8.43 µM (active); in [7], 35.8 µM (active); in test [3], 1.94 µM (active). Besides, the outcome in [4], in [8], in test [9] and in test [5] was inactive.
Regarding `Oc1ccc(Cl)cc1Cc1ccccc1`, in [1], the AC50 was 14.6 µM (active). The result in test [7], in [3], in test [8], in [9] and in test [5] was inactive.
Regarding `CC(C)(C)C(O)/C(=C\c1ccc(Cl)cc1Cl)n1cncn1` (configuration not stated), the AC50 in [1] is 44 µM (active) and 14.4 µM (active); in test [2], 13.2 µM (active) and 17 µM (active); in test [7], 33.4 µM (active) and 20.8 µM (active); in test [3] it was 1.24 µM (active) and 1.41 µM (active). The call in test [6], in test [4], in test [8], in test [9] and in test [5] was inactive.

The record behind these values is PubChem BioAssay (EPA / NIEHS).
